ALDH1A1 block – qHTS Assay for Inhibitors of Aldehyde Dehydrogenase 1 (ALDH1A1). Potency, µM (titrated, usually from 75.3 µM), for the others: top-dose activity, negative = inhibition, actives largely listed as inhibitors. hit rate 7.3% among 220,000. AID 1030, 2008. Purified ALDH1A1, NADH fluorescence, propionaldehyde substrate; active = well fitted inhibition curve with a large enough effect, not every such curve was filed as active; inconclusive = small, poorly fitted or top-dose-only effect, or another doubt; inactive = no such curve, though single readings can be large or run the other way;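 note: plate controls were no enzyme wells and a reference inhibitor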
Target sequence (P00352 whole entry, looked up): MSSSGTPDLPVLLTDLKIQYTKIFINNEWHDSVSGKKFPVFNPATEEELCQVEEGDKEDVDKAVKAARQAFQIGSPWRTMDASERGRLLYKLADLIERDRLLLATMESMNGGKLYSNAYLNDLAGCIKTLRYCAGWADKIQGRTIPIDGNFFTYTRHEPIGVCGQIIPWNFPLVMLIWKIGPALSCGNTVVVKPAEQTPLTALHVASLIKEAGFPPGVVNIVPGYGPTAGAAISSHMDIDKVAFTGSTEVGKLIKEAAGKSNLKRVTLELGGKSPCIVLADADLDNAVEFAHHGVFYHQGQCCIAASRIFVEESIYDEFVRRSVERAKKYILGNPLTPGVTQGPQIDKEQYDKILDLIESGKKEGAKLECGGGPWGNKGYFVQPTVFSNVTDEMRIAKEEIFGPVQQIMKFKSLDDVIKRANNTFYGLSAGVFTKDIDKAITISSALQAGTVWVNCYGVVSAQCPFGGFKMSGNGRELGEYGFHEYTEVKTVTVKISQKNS
HTT ATP protect – qHTS Multiplex Assay to Identify Dual Action Probes in a Cell Model of Huntington: Cytoprotection (ATP); PC12 HTT-Q103 induced, cytoprotection, ATP luminescence, 40 h; Potency, µM (top dose mostly 56.4 µM), for inactives: cytoprotection (ATP increase), hits mostly activators; hit rate 0.14% among 230,000; note: % of control where 0% means no effect; nearly all actives have a fitted effect of over 45% in size
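Huntington model: PC12 line, ecdysone-inducible HTTQ103 exon1–GFP, tebufenozide 100 nM. Test articles in a dose series. Endpoint luminescence from cellular ATP.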
Luc counter – Counterscreen for Luciferase (Kinase-Glo TM) Inhibition | Luciferin 4-monooxygenase (Photuris pensylvanica), Q27757 | Kinase-Glo luciferase, ATP luminescence, 8 min | Potency, µM (doses to about 38.3 µM), without a hit: at the top dose activity change, negative = inhibition, most hits filed as inhibitors | hit rate 0.28% among 200,000 | AID 1379, 2008; note: % is set by controls: 0 for no effect and ±100 for the full control effect; nearly all actives have a fitted effect of over 60% in size
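Kinase-Glo luciferase light output from ATP and luciferin was measured with 10 uM ATP, within the enzyme's linear range. Buffer: 50 mM imidazole pH 7.2, 50 mM KCl, 7 mM MgCl2, 0.01% Tween 20, 0.05% BSA; luminescence read after 8 min at ambient temperature.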
HPGD inh – qHTS Assay for Inhibitors of HPGD (15-Hydroxyprostaglandin Dehydrogenase) | AID 894, 2007 | Potency, µM, for the others: at the top dose activity change, negative = inhibition, actives largely listed as inhibitors | purified HPGD, NADH fluorescence kinetic, PGE2 substrate | hit rate 4.3% among 150,000 | 15-hydroxyprostaglandin dehydrogenase [NAD(+)] (Homo sapiens), P15428; active = well fitted inhibition curve with a large enough effect, not every such curve was filed as active; inconclusive = small, poorly fitted or top-dose-only effect, or another doubt; inactive = no such curve, though single readings can be large or run the other way; note: % is set by controls: 0 for no effect and ±100 for the full control effect
Target sequence (P15428 whole entry, looked up): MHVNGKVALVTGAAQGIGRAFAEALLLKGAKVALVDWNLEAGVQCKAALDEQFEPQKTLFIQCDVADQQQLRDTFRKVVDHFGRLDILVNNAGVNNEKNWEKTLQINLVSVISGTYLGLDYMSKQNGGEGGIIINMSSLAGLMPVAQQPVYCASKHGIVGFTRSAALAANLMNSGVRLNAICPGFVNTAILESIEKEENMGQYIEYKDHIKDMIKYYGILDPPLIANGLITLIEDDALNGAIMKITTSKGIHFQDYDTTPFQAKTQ
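20 nM HPGD preincubated 15 min at room temperature with compound in 50 mM Tris-HCl pH 8, 0.01% Tween 20. Started with 1 mM NAD+ and 30 uM prostaglandin E2; NADH fluorescence (360/450 nm) read 5 times over 30-s intervals, last minus first.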
Lamin A splicing – qHTS Assay for Modulators of Lamin A Splicing; HeLa LMNA splicing GFP/RFP minigene ratio, 48 h; Potency, µM (titrated, usually from 46.1 µM), for the others: at the highest dose ratio change, negative = inhibition, usual class: inhibitors; hit rate 0.01% among 200,000; active = well fitted inhibition curve with a large enough effect in the signal ratio, with a control signal flat, not every such curve was filed as active; inconclusive = small, poorly fitted or top-dose-only effect, or effect the other way, or a change in a side signal; the % refers to the signal ratio; note: % is set by controls: 0 for no effect and ±100 for the full control effect
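S3 HeLa cells stably expressing lamin A-EGFP splicing minigene plus DsRed2, 600 cells/well, 48 h compound exposure at 37C. Laser-scanning cytometry; analysed as GFP (500-530 nm)/RFP (575-640 nm) total intensity ratio; 0.5% DMSO vehicle.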
HTT aggregate – qHTS Multiplex Assay to Identify Dual Action Probes in a Cell Model of Huntington: Aggregate Formation (GFP); hit rate 1.1% among 220,000; Potency, µM (series often up to 46.1 µM), without a hit: at the top dose activity change, negative = inhibition, hits mostly inhibitors; PC12 HttQ103-GFP aggregates, Acumen cytometry, 40 h; AID 1688, 2009; note: % is set by controls: 0 for no effect and ±100 for the full control effect; nearly all actives have a fitted effect of over 60% in size
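Compounds (qHTS titration) were added to PC12 cells expressing an ecdysone-driven HTT exon 1 Q103–GFP fusion after induction with 100 nM tebufenozide. Aggregate formation was measured as GFP objects in cell lysates.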
Numbers without * were called inactive; ? = inconclusive; . = no result given; [ ] = dose if it differs, or a comment. Hits are enriched below; roughly 9% of the tested compounds scored in any of these assays. Unless noted, calls come from the whole dose curve; as a rule, active = well fitted curve in the direction sought with a large enough effect; inconclusive = small, poorly fitted or top-dose-only effect, or another doubt; inactive = no such curve, though single readings can be large; an effect the other way counts as inactive or inconclusive. Potency is the fitted concentration of half-maximal effect.

SMILES	ALDH1A1 block	HTT ATP protect	Luc counter	HPGD inh	Lamin A splicing	HTT aggregate
CCOC(=O)N1CCC(NC(=O)c2ccc(CS(=O)(=O)c3ccccc3C)o2)CC1	11µM*	-29%	0%	-18%	-18%	-20%
C#CC[N+](C)(C)CCCCCCCC	3%	-12%[10 µM]	-3%	1%	?	8.9µM*
O=C(OC1CCOC1=O)c1ccc(Cl)c(S(=O)(=O)N2CCCCC2)c1 (configuration not stated)	-3%	1%	3%	.	12%[46 µM]	-4%
CC(=O)Nc1sc2c(c1C(c1ccncc1)N1CCOCC1)CCCC2 (configuration not stated)	25µM*	0%	3%	.	?	7%
N#Cc1c(N)[nH]c(=S)c(C#N)c1-c1ccccc1	28µM*	-10%	12%	-24%	-5%	13%
O=C(Cn1nnc(-c2ccc(Cl)cc2)n1)NCCC1=CCCCC1	-6%	-9%	-1%	-1%	-5%	-12%
CCn1c(SCc2cccc(F)c2)nc2c(c1=O)SCC2	14µM*	-58%	5%	.	.	-16%
CN(C)c1ccc(N=NS(=O)(=O)O)cc1	10µM*	3%	.	-16%	.	.
COc1ccccc1-c1noc(CCC(=O)Nc2cccc(C)c2)n1	1%	?	3%	-9%	-6%	17%
CC(C)NC(=O)/C(=C/c1cn(-c2ccccc2)nc1-c1cccc([N+](=O)[O-])c1)NC(=O)c1ccccc1	14µM*	.	2%	-5%	12%	-11%
CCOc1ccc(C(=O)N2CCCN(C(=O)c3ccc(OCC)cc3)CC2)cc1	-14%	1%[10 µM]	1%	-9%	-8%	6%
COc1ccc(C/C(O)=C(\C#N)c2nc3ccccc3s2)cc1	-6%	6%[10 µM]	0%	-27%	?	13µM*
O=c1c2cc([N+](=O)[O-])ccc2nc(CN2CCN(c3ccccn3)CC2)n1-c1ccccc1F	14µM*	-26%	0%	.	.	2%
COC(=O)c1ccc(N=NNc2ccc(C(=O)OC)cc2)cc1	1%	.	-5%	-19%	-3%	4%
CCOC(=O)C1(CCCc2ccccc2)CCN(C(=O)c2cc(C)nc(C)n2)CC1	?	-1%[10 µM]	-1%	.	?	2%[9.22 µM]
CCn1cc(C(=O)OCC(=O)Nc2cccc(S(=O)(=O)N3CCOCC3)c2)c(=O)c2ccc(C)nc21	?	5%	2%	-7%	7%	4%
CCCOC(=O)CC1C(=O)NCCN1Cc1cc(OC)cc(OC)c1 (configuration not stated)	0%	6%[10 µM]	-5%	.	.	9%[9.22 µM]
O=C(O)CC/C(=C\c1ccc(N2CCOCC2)c([N+](=O)[O-])c1)c1nc2ccccc2s1	6.3µM*	-8%	-1%	.	-30%[46 µM]	3%
O=C(NC1CCCC1)C1CCN(c2nccs2)CC1	1%	11%[10 µM]	-2%	14µM*	-12%	4%
CN(C)CCN(C(=O)c1ccc(S(=O)(=O)N(C)c2ccccc2)cc1)c1nc2cc3c(cc2s1)OCCO3	.	-3%[10 µM]	.	.	.	-6%[9.22 µM]
CCOC(=O)CSc1nc2ccccc2c(=O)n1-c1ccc(C(=O)NCCOC)cc1	1%	13%	-1%	-20%	-5%[46 µM]	3%
CCOc1ccc(C(C)C)cc1S(=O)(=O)Nc1cccc(-c2ccc(N3CCOCC3)nn2)c1	.	.	.	.	-10%[46 µM]	.
Cc1nn(C)c(C)c1NC(=O)c1ccnn1C	18µM*	5%[10 µM]	0%	-7%	11%	7%
COc1ccccc1NC(=S)c1ccccc1	28µM*	9%[10 µM]	1%	22µM*	-4%	?
O=C(CSc1nnnn1-c1cccc2c1CCCC2)N1CCOCC1	7.9µM*	-8%[10 µM]	1%	?	?	2%
SMILES	ALDH1A1 block	HTT ATP protect	Luc counter	HPGD inh	Lamin A splicing	HTT aggregate
COc1ccc(-c2cc3ccccc3oc2=O)cc1NC(=O)c1ccc(Br)o1	?	-17%[10 µM]	-4%	?	-3%	2%
Cc1ccc([N+](=O)[O-])cc1NC(=O)CN(C(=O)c1ccc(Cl)cc1)C1CCCCC1	?	-19%	-5%	-6%	2%	?
CSc1ncccc1C(=O)OCc1ccccc1Cl	?	-10%	?	.	-4%[46 µM]	?
O=C(c1cnn(-c2nc3ccccc3s2)c1)c1ccccc1O	5%	-5%[4.97 µM]	-8%	?	-8%	-9%
COc1ccc(/C=C2\OC(=S)N(C)C2=O)cc1	20µM*	-17%[10 µM]	-2%	-9%	?	-9%
COc1ccc2c(c1OC)C[N+]1([O-])CCc3cc4c(cc3C1C2)OCO4 (configuration not stated)	.	4%[10 µM]	.	.	.	28%[9.22 µM]
CC(=O)COc1cc(C)cc2oc(=O)cc(-c3ccccc3)c12	2.2µM*	-32%[1.9 µM]	-1%	.	7%[46 µM]	-5%[9.22 µM]
COc1ccc(CCN(C)CCc2ccc(OC)c(OC)c2)cc1OC	-6%	-12%	-3%	-13%	-12%	.
O=C(Nc1nc(-c2ccc(F)cc2)cs1)c1cnccn1	6%	1%[10 µM]	3%	-2%	-3%	10µM*
Cc1ccc(NC(=O)CNc2cccc(C)c2C)c(C)c1	8.9µM*	-4%	3%	32µM*	2%	-8%
COC(=O)c1sc(N)c(C(=O)OC)c1COC(=O)c1c(C)noc1C	-11%	-62%	8%	18µM*	?	-4%
Cc1ccc(-c2nc3ccc([N+](=O)[O-])cc3[nH]2)cc1	?	-13%[10 µM]	-6%	.	.	10µM*
CC(=O)NCCCS(=O)(=O)O	.	6%	.	.	.	3%
CN(C)c1ccc(N=Nc2nc3ccccc3n2C)cc1	.	-18%[10 µM]	.	.	.	24%[9.22 µM]
Cc1ccc2[nH]c(=O)c(CN(CC3CCCO3)S(=O)(=O)c3c(C)ccc4nsnc34)cc2c1 (configuration not stated)	?	-31%	0%	-8%	-1%	-2%[9.22 µM]
CCOC(=O)N1CCN(Cc2nc3c(c(=O)[nH]c(=O)n3C)n2Cc2ccccc2C)CC1	?	-32%	3%	-3%	4%	7%

Bioassay records: PubChem BioAssay, National Center for Advancing Translational Sciences (NCATS)
